Reference: PubChem BioAssay AID743314 (Broad Institute, 2014)
Results with a measured potency or affinity are listed apart. Results filed as inconclusive are left out. Unmarked numbers belong to inactive results.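 How the source made its calls: active means fitted half-maximal concentration no higher than twice the top tested dose, in every repeat run; inconclusive means repeat runs disagree, poor fit, or flat partial inhibition; inactive means the rest.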

target: Endoplasmic reticulum aminopeptidase 1 (Homo sapiens) (UniProt Q9NZ08); test: inhibition of human ERAP1 enzyme activity – biochemical, cherry-pick, set 2, plate reader, dose response (AID 743314); conditions: Recombinant ERAP1, Leu-AMC fluorescence, 60 min; series mostly up to 11 µM; activity change, negative = inhibition: at the top concentration;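 further: 0% = neutral control wells and -100% = L-leucinethiol positive control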
Sequence (Q9NZ08 whole entry, looked up): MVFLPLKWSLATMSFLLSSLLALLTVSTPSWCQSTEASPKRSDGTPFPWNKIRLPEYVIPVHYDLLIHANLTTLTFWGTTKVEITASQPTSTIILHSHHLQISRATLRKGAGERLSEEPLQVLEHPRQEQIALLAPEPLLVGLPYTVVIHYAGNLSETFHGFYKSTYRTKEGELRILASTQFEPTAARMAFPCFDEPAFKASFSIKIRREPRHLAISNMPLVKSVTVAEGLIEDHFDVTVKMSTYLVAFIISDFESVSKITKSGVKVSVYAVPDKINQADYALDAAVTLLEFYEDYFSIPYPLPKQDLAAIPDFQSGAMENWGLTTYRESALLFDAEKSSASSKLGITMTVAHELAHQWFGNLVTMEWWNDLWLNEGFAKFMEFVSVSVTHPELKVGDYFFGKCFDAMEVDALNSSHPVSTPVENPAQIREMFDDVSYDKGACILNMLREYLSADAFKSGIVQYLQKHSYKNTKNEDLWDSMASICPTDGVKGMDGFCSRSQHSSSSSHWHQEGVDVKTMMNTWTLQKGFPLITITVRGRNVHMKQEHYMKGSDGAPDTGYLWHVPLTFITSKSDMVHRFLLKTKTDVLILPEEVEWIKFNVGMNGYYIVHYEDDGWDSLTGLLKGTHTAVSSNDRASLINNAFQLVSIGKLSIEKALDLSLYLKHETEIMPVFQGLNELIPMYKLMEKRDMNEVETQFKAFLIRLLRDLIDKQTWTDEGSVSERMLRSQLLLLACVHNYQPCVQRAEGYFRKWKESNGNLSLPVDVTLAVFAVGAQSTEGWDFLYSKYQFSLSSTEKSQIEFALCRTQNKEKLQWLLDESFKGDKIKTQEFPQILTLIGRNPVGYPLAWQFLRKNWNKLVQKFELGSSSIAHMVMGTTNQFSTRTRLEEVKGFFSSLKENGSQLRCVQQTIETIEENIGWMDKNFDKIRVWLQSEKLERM

Row | Compound | activity change, negative = inhibition
1 | Cn1cnc(Sc2ncnc3nc[nH]c23)c1[N+](=O)[O-] | -15.1%
2 | CC(=O)N1CC[C@@H]2[C@@H](CO)N(C)c3ccc(-c4ccc(C#N)cc4)cc3[C@@H]21 | -0.418%
3 | CC(=O)N(C)C[C@H]1Oc2cc(C#CC(C)C)ccc2S(=O)(=O)N([C@@H](C)CO)C[C@H]1C | 37.2%
4 | CCN(CC)CCCN=C1N[C@@H](c2ccccc2)C(C(=O)OC)=C(C)N1CC | -11.5%
5 | Cc1ccc(Cl)cc1NC(=O)CCC(=O)O | 17%
6 | COc1ccc(NC(=O)N[C@@H]2CC[C@@H](CCn3cc(-c4ccc(F)cc4)nn3)O[C@H]2CO)cc1 | 32.5%
7 | C[C@@H]1CN([C@H](C)CO)C(=O)c2cc(NC(=O)CCN3CCOCC3)ccc2O[C@H]1CN(C)S(=O)(=O)c1ccccc1 | 24.3%
8 | CCCN1[C@@H]2Cn3c(ccc(-c4cccnc4)c3=O)[C@H]1[C@@H](C(=O)NCCc1cn(C)cn1)[C@@H]2CO | 36%
9 | CCn1c(SCC(=O)NC2CCCCC2)nc2ccccc2c1=O | -8.12%
10 | O=C(CC1CC1)N1[C@H](CO)[C@H](c2ccccc2)C12CN(Cc1cc(F)ccc1F)C2 | 11.5%
11 | CC(C)c1ccc(OC(=O)c2cccc(S(=O)(=O)N3CCN(C)CC3)c2)cc1 | -4.13%
12 | COc1ccc(-c2c(C)c3ccc(O)cc3oc2=O)cc1OC | 2.53%
13 | C[C@@H]1CN([C@H](C)CO)C(=O)c2cc(NC(=O)C3CC3)ccc2O[C@H]1CN(C)Cc1ccncc1 | 26.1% [at 2.6 µM]
14 | O=S(=O)(Nc1cccc(-c2cn3c(n2)SCC3)c1)c1ccccc1 | -4.83%
15 | C[C@H](CO)N1C[C@H](C)[C@H](CN(C)C(=O)Nc2ccc(F)cc2)Oc2ccc(NC(=O)CCN3CCOCC3)cc2C1=O | 5.52% [at 10 µM]
16 | CCN(CC)c1ccc2c(C)c(Cl)c(=O)oc2c1 | 59.1%
17 | C[C@@H]1CN([C@H](C)CO)C(=O)c2cccc(NC(=O)Nc3ccccc3)c2O[C@@H]1CN(C)Cc1ccc(C(=O)O)cc1 | 54.7%
18 | CN(CC(=O)Nc1cccc(F)c1)C(=O)CCc1nc2ccccc2c(=O)[nH]1 | 8.54%
19 | COc1ccc(CN(C)C[C@@H]2Oc3ccc(NS(=O)(=O)c4ccc(C)cc4)cc3C(=O)N([C@@H](C)CO)C[C@@H]2C)cc1 | 8.81%

Row | Compound | activity change, negative = inhibition
20 | COc1cccc(-c2ccc([C@H]3[C@H]4CN(C(=O)c5cccnc5)CC(=O)N4[C@H]3CO)cc2)c1 | 23.7%
21 | C[C@@H]1CN([C@H](C)CO)C(=O)Cc2cc(NC(=O)Nc3cccc4ccccc34)ccc2O[C@H]1CN(C)Cc1ccc(C(=O)O)cc1 | 18.3%
22 | Cc1ccc(OCC(=O)Nc2ccc(S(=O)(=O)N(C)C3CCN(C)CC3)cc2)c(C)c1 | -1.18%
23 | COc1ccc2c3c([nH]c2c1)[C@H](CO)NCC31CN(Cc2cc(F)ccc2F)C1 | 19.8%
24 | CCN1CCN(c2ccc(S(=O)(=O)N3CCCCC3)cc2NC(=O)c2ccccc2)CC1 | -6.46%
25 | Cc1ccc(CN2C(=O)CCC2C(=O)NCCN2CCN(c3cccc(Cl)c3)CC2)cc1 (stereo not drawn) | 5.74%
26 | CCn1cc(CN2CCCC(C(=O)Nc3ccc(-c4nc5ccccc5[nH]4)cc3)C2)c(C)n1 (stereo not drawn) | 82.3%
27 | CN1c2ccc(-c3ccccc3)cc2[C@H]2[C@H](CCN2C(=O)c2ccccc2)[C@@H]1CO | 34.8%
28 | O=C(CC1CC1)N1[C@@H](CO)[C@@H](c2ccccc2)C12CN(Cc1cc(F)ccc1F)C2 | 14%
29 | COc1ccccc1CN1CC[C@@H]2[C@H](CO)Nc3ccc(-c4cccc(C(=O)N(C)C)c4)cc3[C@@H]21 | 41.8% [at 10 µM]
30 | O=C(Cc1ccccn1)N1CC(=O)N2[C@@H](CO)[C@H](c3ccc(C#CC4CCCC4)cc3)[C@@H]2C1 | 30.6%
31 | CC(C)NC(=O)N[C@@H]1CC[C@@H](CCNS(=O)(=O)c2ccc(Cl)cc2)O[C@@H]1CO | 7.37%
32 | O=C(CSc1nc2ccccc2c(=O)n1-c1ccccc1)NCC1CCCO1 (stereo not drawn) | -4.58%
33 | Cc1cc(S(=O)(=O)c2cc3ccc(O)c(C)c3oc2=O)ccc1F | -4.67%
34 | Cc1[nH]c2ccccc2c1C(=O)CN1C(=O)C(=O)N(Cc2ccco2)C1=O | -9.8%
35 | COc1ccc(S(=O)(=O)N(C)C[C@H]2Oc3ccc(N(C)C)cc3CC(=O)N([C@H](C)CO)C[C@H]2C)cc1 | 27.5%
36 | COCCN(C(=O)COC(=O)CNC(=O)c1cccs1)c1c(N)n(Cc2ccccc2)c(=O)[nH]c1=O | -3.47%
37 | C[C@@H]1CN([C@H](C)CO)C(=O)c2cc(NC(=O)CCN3CCOCC3)ccc2O[C@@H]1CN(C)S(=O)(=O)c1ccccc1 | 23.2%
38 | CCOc1ccccc1-n1nnnc1SCC(=O)NC(=O)Cc1ccccc1 | -3.38%
